Results: PubChem BioAssay (Tox21)
Inconclusive results are not listed. Calls of active or inactive are those of the source. Unless noted, the call rests on the fitted dose curve; in most records, active means well fitted curve in the direction sought with a large enough effect in the repeat runs; inconclusive means weak or mixed curves; inactive means no such curve, though single readings can be large; an effect the other way counts as inactive or inconclusive.

Key:
[1] = qHTS assay to identify small molecule agonists of the peroxisome proliferator-activated receptor delta (PPARd) signaling pathway - cell viability counter screen (AID 743211); further: nearly all actives have a fitted effect of over 55% in size
Outline: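 Following 5 h plating at 37 C and 5% CO2, PPARd UAS-bla HEK293H cells took up test compounds for 17 h. Viability was quantified by luminescence 30 min after CellTiter-Glo addition at room temperature.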

[2] = molecular target: Peroxisome proliferator-activated receptor delta (Homo sapiens) (UniProt Q03181); assay: qHTS assay to identify small molecule agonists of the peroxisome proliferator-activated receptor delta (PPARd) signaling pathway (AID 743212; calls by dose curve)
Chain of Peroxisome proliferator-activated receptor delta (Homo sapiens) (Q03181 whole entry, looked up): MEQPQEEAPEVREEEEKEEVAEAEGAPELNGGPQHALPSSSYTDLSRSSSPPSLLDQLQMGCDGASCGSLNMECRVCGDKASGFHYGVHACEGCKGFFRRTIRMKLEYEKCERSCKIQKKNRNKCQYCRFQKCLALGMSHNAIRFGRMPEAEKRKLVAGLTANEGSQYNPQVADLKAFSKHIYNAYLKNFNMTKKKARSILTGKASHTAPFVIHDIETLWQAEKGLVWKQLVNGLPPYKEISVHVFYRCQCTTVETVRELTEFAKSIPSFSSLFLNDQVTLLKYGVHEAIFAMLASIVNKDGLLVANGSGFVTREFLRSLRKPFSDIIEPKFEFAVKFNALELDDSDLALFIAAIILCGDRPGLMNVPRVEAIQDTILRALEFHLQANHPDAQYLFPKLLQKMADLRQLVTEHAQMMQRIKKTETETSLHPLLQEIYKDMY
Outline: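 Quantitative high-throughput agonist screen in a HEK293H beta-lactamase reporter line under UAS control. Compounds in DMSO, at 37 C. Fluorescence read after 2 h with FRET substrate at room temperature.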

[3] = qHTS assay to identify small molecule antagonists of the peroxisome proliferator-activated receptor delta (PPARd) signaling pathway - cell viability counter screen (AID 743213); further: nearly all actives have a fitted effect of over 50% in size
Outline: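 PPARd-bla HEK293H cells (3000/well) got compound plus 300 nM L165041 agonist for 17 h at 37 C. Viability in the same wells came from CellTiter-Glo luminescence after 30 min at room temperature.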

[4] = molecular target: Peroxisome proliferator-activated receptor delta (Homo sapiens) (UniProt Q03181); assay: qHTS assay to identify small molecule antagonists of the peroxisome proliferator-activated receptor delta (PPARd) signaling pathway (AID 743215; active means well fitted inhibition curve with a large enough effect in the signal ratio in the repeat runs, not every such curve was filed as active; the % refers to the signal ratio;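 further: cells stimulated with agonist L165041 at 300 nM final during compound exposure; series mostly up to about 62 µM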)
Outline: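 Antagonist-mode beta-lactamase reporter screen: HEK293H cells with UAS-bla under PPARd control, stimulated by 300 nM L165041 (final) alongside test compound for 17 h at 37 C, then FRET fluorescence after 2 h substrate incubation.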

[5] = qHTS assay to identify small molecule agonists of the farnesoid-X-receptor (FXR) signaling pathway - cell viability counter screen (AID 743218); further: nearly all actives have a fitted effect of over 45% in size
Outline: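 In GeneBLAzer FXR-UAS-bla HEK 293T cells, compounds act for 16 h at 37 C. Cell viability is then scored in the reporter wells by CellTiter-Glo, 30 min at RT, luminescence.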

[6] = qHTS assay to identify small molecule antagonists of the farnesoid-X-receptor (FXR) signaling pathway - cell viability counter screen (AID 743221; active means well fitted cell-killing curve with a large enough effect in the repeat runs, not every such curve was filed as active; further: nearly all actives have a fitted effect of over 50% in size)
Outline: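 Compound effects on cell number were measured as CellTiter-Glo luminescence in HEK 293T cells expressing FXR-UAS-bla, after 16 h at 37 C with 50 uM CDCA (final).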

[7] = qHTS assay to identify small molecule agonists of the vitamin D receptor (VDR) signaling pathway - cell viability counter screen (AID 743224); further: series mostly up to about 63 µM; nearly all actives have a fitted effect of over 50% in size
Outline: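 VDR-bla cell line, quantitative HTS format; 16 h compound incubation (37C, 5% CO2); ATP-based CellTiter-Glo luminescence measured in the reporter assay wells.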

[8] = qHTS assay to identify small molecule antagonists of the vitamin D receptor (VDR) signaling pathway - cell viability counter screen (AID 743225); further: nearly all actives have a fitted effect of over 50% in size
Outline: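 In this counter screen, VDR-bla HEK 293T cells receive test compound plus 3 nM final calcitriol for 16 h at 37C. Room-temperature steps of 2 h with the beta-lactamase substrate, then 30 min with CellTiter-Glo, precede the luminescence read.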

[9] = qHTS assay to identify small molecule agonists of the NFkB signaling pathway - cell viability counter screen (AID 1159515; calls by dose curve; further: series mostly up to about 61 µM; nearly all actives have a fitted effect of over 55% in size)
Outline: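 Viability in NFkB-bla ME-180 cells was measured by CellTiter-Glo luminescence, 30 min room temperature, in wells already treated 5 hr with compounds and read for reporter FRET.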

[10] = qHTS assay to identify small molecule agonists of the endoplasmic reticulum stress response signaling pathway - cell viability counter screen (AID 1159517; calls by dose curve)
Outline: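 Counter-screen wells were identical to the reporter wells. Cells were plated at 1,500 per well and dosed for 5 hr, then read for luminescence 30 min after CellTiter-Glo addition.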

[11] = molecular target: Nuclear receptor ROR-gamma (Homo sapiens) (UniProt P51449); assay: qHTS assay to identify small molecule antagonists of the retinoid-related orphan receptor gamma (ROR-gamma) signaling pathway (AID 1159521)
Outline: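 Screening format: cell-based luciferase reporter in CHO cells with doxycycline-inducible RORγ. Compound pre-exposure lasts 2 h, doxycycline is 1 uM final, induction runs 16 h at 37 C, and ONE-Glo luminescence is read.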

[12] = qHTS assay to identify small molecule agonists of the AP-1 signaling pathway (AID 1159526; calls by dose curve)
[13] = molecular target: Bile acid receptor (Homo sapiens) (UniProt Q96RI1); assay: qHTS assay to identify small molecule antagonists of the farnesoid-X-receptor (FXR) signaling pathway (AID 743217; active means well fitted inhibition curve with a large enough effect in the signal ratio in the repeat runs, not every such curve was filed as active; the % refers to the signal ratio)
Chain of Bile acid receptor (Homo sapiens) (Q96RI1 whole entry, looked up): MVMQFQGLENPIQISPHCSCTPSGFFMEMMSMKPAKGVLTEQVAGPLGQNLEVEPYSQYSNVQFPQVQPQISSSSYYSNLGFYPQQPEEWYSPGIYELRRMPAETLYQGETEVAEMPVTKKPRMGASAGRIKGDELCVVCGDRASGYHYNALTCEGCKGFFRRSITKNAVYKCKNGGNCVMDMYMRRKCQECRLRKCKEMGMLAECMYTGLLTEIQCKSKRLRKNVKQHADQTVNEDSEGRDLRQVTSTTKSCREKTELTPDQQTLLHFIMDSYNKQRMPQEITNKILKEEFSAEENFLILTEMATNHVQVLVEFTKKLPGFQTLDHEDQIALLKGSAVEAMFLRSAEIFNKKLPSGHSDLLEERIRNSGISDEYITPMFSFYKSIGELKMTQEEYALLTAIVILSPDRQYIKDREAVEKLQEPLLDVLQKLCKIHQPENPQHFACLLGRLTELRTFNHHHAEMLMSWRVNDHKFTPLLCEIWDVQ
Outline: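 Beta-lactamase reporter under UAS control in HEK 293T cells; compound exposure 16 h at 37 °C in the presence of chenodeoxycholic acid (50 uM final); signal from B/G FRET substrate after 2 h at room temperature.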

[14] = molecular target: Bile acid receptor (Homo sapiens) (UniProt Q96RI1); assay: qHTS assay to identify small molecule agonists of the farnesoid-X-receptor (FXR) signaling pathway (AID 743220; active means well fitted activation curve with a large enough effect in the signal ratio in the repeat runs, not every such curve was filed as active; the % refers to the signal ratio)
Outline: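 Beta-lactamase reporter under UAS control in GeneBLAzer FXR HEK 293T cells (5000/well) measured with LiveBLAzer FRET substrate after 2 h at room temperature. Compound exposure lasted 16 h at 37C.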

[15] = molecular target: Vitamin D3 receptor (Homo sapiens) (UniProt P11473); assay: qHTS assay to identify small molecule agonists of the vitamin D receptor (VDR) signaling pathway (AID 743222; calls by dose curve)
Chain of Vitamin D3 receptor (Homo sapiens) (P11473 whole entry, looked up): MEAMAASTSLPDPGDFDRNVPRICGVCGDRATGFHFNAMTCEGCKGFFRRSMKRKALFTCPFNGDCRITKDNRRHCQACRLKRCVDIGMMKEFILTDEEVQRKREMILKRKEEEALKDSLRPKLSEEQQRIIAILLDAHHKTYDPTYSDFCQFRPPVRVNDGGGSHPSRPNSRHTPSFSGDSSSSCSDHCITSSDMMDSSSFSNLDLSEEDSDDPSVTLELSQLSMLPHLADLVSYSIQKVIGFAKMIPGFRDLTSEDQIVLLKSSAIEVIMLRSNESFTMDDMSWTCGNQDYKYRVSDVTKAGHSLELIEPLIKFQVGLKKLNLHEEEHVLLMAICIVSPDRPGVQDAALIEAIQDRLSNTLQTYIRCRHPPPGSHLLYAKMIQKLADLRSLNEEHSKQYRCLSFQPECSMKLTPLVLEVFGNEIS
Outline: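 Agonist activity measured in VDR-bla reporter cells. Exposure 16 h, 37C, 5% CO2; detection by B/G FRET substrate, 2 h RT.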

[16] = molecular target: Vitamin D3 receptor (Homo sapiens) (UniProt P11473); assay: qHTS assay to identify small molecule antagonists of the vitamin D receptor (VDR) signaling pathway (AID 743223; active means well fitted inhibition curve with a large enough effect in the signal ratio in the repeat runs, not every such curve was filed as active; the % refers to the signal ratio)
Outline: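 Beta-lactamase activity in VDR-bla cells is measured by FRET substrate fluorescence (2 h, room temperature) after cells spend 16 h at 37C with test compound and 3 nM final 1alpha,25-dihydroxyvitamin D3.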

[17] = qHTS assay to identify small molecule antagonists of the retinoid-related orphan receptor gamma (ROR-gamma) signaling pathway - cell viability counter screen (AID 1159520); further: nearly all actives have a fitted effect of over 50% in size
Outline: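 Tet-on ROR gamma CHO cells were given compounds for 2 hr, then doxycycline hyclate at 1 uM final, and incubated 16 hr at 37 C. Viability was measured as ATP content by CellTiter-Glo luminescence.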

[18] = qHTS assay to identify small molecule agonists of the AP-1 signaling pathway - cell viability counter screen (AID 1159525; calls by dose curve; further: nearly all actives have a fitted effect of over 55% in size)
Outline: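 AP-1-bla ME-180 cells in Opti-MEM with 0.5% dialyzed FBS, compound exposure 5 h at 37 C in 15-point titration. Viability read in the same wells as ATP content by CellTiter-Glo luminescence, normalised to tetra-n-octylammonium bromide and DMSO controls.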

[19] = qHTS assay to identify small molecule agonists of the endoplasmic reticulum stress response signaling pathway (AID 1159516; active means well fitted activation curve with a large enough effect in the signal ratio in the repeat runs, not every such curve was filed as active; the % refers to the signal ratio)
Outline: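 ER stress element reporter (bla) in HeLa. 1,500 cells/well, overnight attachment; 5 hr compound; 2 hr RT substrate; dual-emission fluorescence.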

Measured: Potency

NCCc1ccc(O)cc1
not listed: [13] | [14] | [15] | [16] | [17] | [18] | [19]
inactive: all other assays above

Cc1ccc(N)cc1N
not listed: [19]
inactive: all other assays above

CCOC(=O)c1ccccc1C(=O)OCC
not listed: [13] | [14] | [18]
inactive: all other assays above

CC(C)(C)C(O)(CCc1ccc(Cl)cc1)Cn1cncn1 (stereo not given)
not listed: [13] | [14] | [18]
inactive: all other assays above

Cc1[nH]c(=O)n(C(C)(C)C)c(=O)c1Cl
not listed: [2] | [4] | [15] | [16] | [19]
inactive: all other assays above

CCNc1nc(NC(C)C)nc(SC)n1
not listed: [13] | [14] | [18]
inactive: all other assays above

CN(C)N=O
not listed: [2] | [4] | [17] | [19]
inactive: all other assays above

C=CC(N)=O
not listed: [13] | [14]
inactive: all other assays above

C=CCO
not listed: [11] | [13] | [14] | [15] | [16]
inactive: all other assays above

O=S(=O)(c1ccc(Cl)cc1)c1cc(Cl)c(Cl)cc1Cl
not listed: [11] | [12]
inactive: all other assays above
